Screen size: about 4,100 compounds; about 1,600 (39%) were called active. Another 25% or so got no clear call; they are omitted. The list shows a part of the results. Unmarked numbers belong to inactive results. Calls come from the whole dose curve; as a rule, active = well fitted inhibition curve with a large enough effect; inconclusive = small, poorly fitted or top-dose-only effect; inactive = no such curve, though single readings can be large or run the other way.
Assay: qHTS Validation assay for Inhibitors of Plasmodium falciparum Dd2 growth in vitro; note: nearly all actives have a fitted effect of over 70% in size
Conditions: P. falciparum Dd2 in RBCs, SYBR Green growth, 72 h; series mostly up to 28.7 µM; activity change, negative = inhibition: at the top concentration
Method in brief: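 P. falciparum Dd2-infected red blood cells (2.5% hematocrit, 0.3% parasitemia) grown 72 h at 37 °C under 5% O2 with compounds in a titration, 29 uM to 0.5 nM final. Growth read as SYBR Green-1 fluorescence after ~16 h lysis; artesunate 300 nM as positive control.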
% is set by controls: 0 for no effect and ±100 for the full control effect; potency is the fitted concentration of half-maximal effect.

Row | SMILES | Potency | activity change, negative = inhibition
1 | CCCc1noc(-c2cn(C3CCN(C(=O)c4ccc(OC)cc4C)CC3)nn2)n1 |  | -20.5%
2 | CCc1ccc(N2CC(c3noc(-c4nccc5ccccc45)n3)CC2=O)cc1 (configuration not stated) |  | 9.68%
3 | O=C1Cc2cc(S(=O)(=O)N3CCN(c4cccc(Cl)c4)CC3)ccc2N1 |  | -37.7%
4 | CCCc1cc(=O)oc2c(C)c(O)c(CN3CCCCC3)cc12 | 3.35 µM (active) | 
5 | OC(COc1ccccc1CNCCc1ccccc1)CN1CCSCC1 (configuration not stated) | 2.11 µM (active) | 
6 | COc1ccc(-c2nc(C3CC3)nc3c2CCN(Cc2cccnc2)CC3)cc1 | 13.3 µM (active) | 
7 | Cc1ccc(CNC(=O)CCc2c(C)nc3nc(C)nn3c2C)cc1 |  | 11.6%
8 | CC(=O)Nc1ccc(Nc2cc(C)nc(Nc3ccc(NC(C)=O)cc3)n2)cc1 | 3.35 µM (active) | 
9 | O=C1Nc2ccccc2CC12CCCCN2Cc1ccc(C(F)(F)F)cc1 (configuration not stated) |  | 10.3%
10 | CC1CN(C(=O)Nc2ccc(C(=O)NCCc3ccccc3)cc2)c2ccccc2S1 (configuration not stated) |  | -0.366%
11 | Cc1cccc(NC2=C(NC(=O)c3ccccc3)C(=O)c3ccccc3C2=O)c1 | 0.944 µM (active) | 
12 | Cc1ccc(S(=O)(=O)N2CC3CCCC2C3)cc1 (configuration not stated) |  | -6.85%
13 | CCC(=O)N1CCc2cc(Br)cc(S(=O)(=O)C3(C(=O)OC)CC3)c21 | 3.76 µM (active) | 
14 | Cc1noc(C)c1-c1cc2c(cc(C)n2CCN(C)C)c(-c2cccc(O)c2)n1 | 17.2 µM (active) | 
15 | CS(=O)(=O)c1ccc(-c2cnc([C@@H]3COCCN3Cc3ccccc3)[nH]2)cc1 |  | -13.7% [at 43.1 µM]
16 | COc1ccccc1NC(=O)CSc1nc2c(oc3ccccc32)c(=O)n1-c1ccc(C)cc1 | 15 µM (active) | 
17 | COc1cc(OC)c(NC(=O)Cn2c(C)cc3nc4n(c(=O)c32)CCCCC4)cc1Cl |  | -29.8%
18 | CC(=O)Nc1ccc(CN2C(=O)OC3(CCN(C(=O)C4CCC4)CC3)C2(C)c2ccccc2)cc1 (configuration not stated) |  | -21.2%
19 | O=C(Nc1ccc(-c2nnc3n2CCCC3)cc1)c1ccccc1F |  | 29.2%
20 | COc1cccc([S+](=O)([O-])N2CCC3(COc4ccccc4C(=O)N3)C2)c1 (configuration not stated) |  | 5.79%
21 | COc1ccc(-c2noc(-c3cccn3CC(=O)Nc3cccc(Cl)c3C)n2)cc1F |  | 8.36%
22 | COc1ccccc1-c1cc(C(=O)N2CCN(S(=O)(=O)c3ccc(C)cc3)CC2)[nH]n1 | 7.5 µM (active) | 
23 | CCO[C@@H]1OC(C(=O)N2CCN(Cc3ccc4c(c3)OCO4)CC2)=C[C@H](c2cn(C(C)=O)c3ccccc23)[C@H]1CCCO | 9.44 µM (active) | 

Row | SMILES | Potency | activity change, negative = inhibition
24 | Cc1ncoc1C(=O)N1CCCCCC1c1nnc(-c2ccccc2)o1 (configuration not stated) |  | -8.53%
25 | O=c1c2c([nH]c3ccc(Br)cc13)CCCC2 | 6.68 µM (active) | 
26 | CCOc1cc(C(=O)N2CCC(CC3CC(c4ccc(Cl)cc4)=NO3)(C(=O)NCC3CCCCC3)CC2)cc(OCC)c1OCC (configuration not stated) | 0.842 µM (active) | 
27 | CC(C)c1noc(-c2cn(C3CCCN(C(=O)c4ccc(N(C)C)cc4)C3)nn2)n1 (configuration not stated) |  | -13.1%
28 | Cc1cc(N2CCN(C)CC2)nc2ccc(NC(=O)Nc3cccc(Cl)c3)cc12 | 4.22 µM (active) | 
29 | Cc1ccccc1-c1nccn2c(C3CN(Cc4ccccc4O)C3)ncc12 | 5.44 µM (active) | 
30 | Cc1cc(C)c(CNC(=O)c2cc(-c3cccnc3)cc3c2OCCN3C(C)C)c(=O)[nH]1 | 19.3 µM (active) | 
31 | Cc1nc(N2CCC(C)CC2)c2c(C)c(C(=O)Nc3ccc(C(F)(F)F)cc3)sc2n1 | 7.5 µM (active) | 
32 | O=C(NCCc1c[nH]c2ccccc12)c1cncc(Br)c1 |  | 7.82%
33 | COc1cccc(-c2nc(-c3c(C)noc3C)cc3c2cc(C)n3CCN(C)C)c1 | 17.2 µM (active) | 
34 | COc1cccc(-c2cc(C(=O)NCC34CCC=C3N(C)C(=O)CC4)[nH]n2)c1 (configuration not stated) |  | -26.8%
35 | O=C(c1nnc(CN2CCC(F)(F)CC2)n1-c1cccnc1)N1CCC[C@@H]1C(c1ccccc1)c1ccccc1 | 15 µM (active) | 
36 | Cn1cccc1CN1C[C@@H](COc2ccncc2)[C@H](c2ccccn2)C1 | 13.3 µM (active) | 
37 | CCOCCc1nnc(NC(=O)C(=O)c2cc(C)n(-c3ccc(C)c(C)c3)c2C)s1 |  | 2.27%
38 | COc1ccc(C(=O)N2CCN(c3nnc4cccc(C)n34)CC2)cc1F |  | 6.68%
39 | COc1ccc(CCn2c(=N)c(C(=O)NC3CCCC3)cc3c(=O)n4cccc(C)c4nc32)cc1 | 0.75 µM (active) | 
40 | COc1ccc(C2=C(C(C)=O)Sc3nnc(-c4ccc(Cl)cc4)n3N2C(C)=O)cc1OC | 3.76 µM (active) | 
41 | O=C(NC1CCCC1)N1CCC(Cc2nncn2CC2CC2)CC1 |  | 22.2%
42 | Cc1cccc2cc(CN(Cc3ccco3)C(c3nnnn3CCc3ccccc3)C(C)C)c(=O)[nH]c12 (configuration not stated) | 10.6 µM (active) | 
43 | COc1ccc(/C=N/Nc2cc(C)nc(-n3nc(C)cc3C)n2)c(OC)c1 | 5.31 µM (active) | 
44 | CCN1CCN(c2cc(C)c3cc(NC(=O)c4cc(OC)c(OC)c(OC)c4)ccc3n2)CC1 | 1.33 µM (active) | 
45 | CCc1ccc(NC(=O)N2CC(C(=O)N(C)C)C3(CCOCC3)C2)cc1 (configuration not stated) |  | 2.4%
46 | O=c1[nH]c(N2CCOCC2)nc2c1CCN(Cc1cc(Br)ccc1F)CC2 | 5.31 µM (active) | 

Row | SMILES | Potency | activity change, negative = inhibition
47 | O=C(CCc1cc2ccccc2[nH]c1=O)N1CCCCC1 |  | -6.44%
48 | CC(=O)Nc1cccc(C(=O)NC2CCCN(c3cc(-c4ccc(Cl)cc4)[nH]n3)C2)c1 (configuration not stated) |  | -18.7%
49 | Cn1c(=O)c(=O)n(C)c2cc(N3CCCC3)c(NC(=O)c3ccccc3F)cc21 |  | 7.8%
50 | Fc1ccc(N2CCCN(CC3[C@H]4CNC[C@@H]34)CC2)cc1 (some centres not stated) | 8.41 µM (active) | 
51 | CC(=O)c1cccc(NC(=O)[C@H]2O[C@@H]3OC(C)(C)O[C@@H]3[C@H]3OC(C)(C)O[C@H]32)c1 |  | 16.4%
52 | Cc1ccc(-n2nc3c(=O)n(CCCC(=O)NCc4ccccc4F)nc(C)c3c2C)cc1 |  | 32.8%
53 | Cc1ccc(C)c(NC(=O)CN(C)C(=O)c2ccc(-c3cccc(C(F)(F)F)c3)o2)c1 | 2.11 µM (active) | 
54 | CCCCc1cc(=O)oc2cc(C)cc(OCC(=O)Nc3cccnc3)c12 | 0.596 µM (active) | 
55 | COc1ccc(CCNc2ncnc3c2cnn3-c2ccc(F)cc2)cc1 |  | 22.9%
56 | O=c1[nH]c(N2CCOCC2)nc2c1CCN(Cc1cc(F)c(F)cc1F)CC2 | 15 µM (active) | 
57 | N=c1ccn(Cc2ccc(Cl)cc2)cc1 | 8.41 µM (active) | 
58 | CCS(=O)(=O)c1ccc2oc(Nc3cc(C)cc(C)c3)nc2c1 |  | -17.2%
59 | COc1cccc(NC(=O)c2sc3nc(C)c(C(=O)Nc4ccc(C)cc4C)c(-c4ccccc4Cl)c3c2N)c1 | 2.66 µM (active) | 
60 | CCCN1CCc2[nH]cnc2C12CCN(C(=O)c1ccc(CSC)o1)CC2 |  | 0%
61 | Cc1[nH]c2c(C)cccc2c(=O)c1Br | 5.31 µM (active) | 
62 | Cc1ccc(Cl)cc1NC(=O)c1nnn(Cc2ccccc2)c1N |  | 15%
63 | O=C(NCc1ccccc1)c1ccccc1OC1CN(Cc2ccc(O)c(F)c2)C1 | 15 µM (active) | 
64 | CCn1ccc2sc(C)c(C(=O)N3CCN(c4ccc(F)cc4)CC3)c2c1=O |  | -25.7%
65 | O=C(NN1C(=O)C2C(C1=O)C1C=CC2C12CC2)c1cccnc1 (configuration not stated) |  | 36.4%
66 | CN1CCOc2c(C(=O)NCCc3cnc[nH]3)cc(-c3ccc(N4CCOCC4)cc3)cc21 |  | -1.23%
67 | O[C@H]1CC[C@@H](Cc2cc(-c3ccc(F)cc3)on2)O[C@@H]1CNC1CCCCC1 | 2.43 µM (active) | 
68 | CC(C)Cc1cc(C(=O)Nc2cc(Br)ccc2O)no1 | 4.73 µM (active) | 
69 | COc1ccc(-c2cc3c(=O)n(CCNC(=O)c4ccc(N(C)C)cc4)ccn3n2)cc1 |  | -7.95%

Row | SMILES | Potency | activity change, negative = inhibition
70 | Cc1noc(-c2cccn3c(CNC(=O)c4cccc(N(C)C)c4)nnc23)n1 |  | -9.65%
71 | CS(=O)(=O)N1CCC(C2CCN(C(=O)Cc3ccc(Cl)cc3)C2)CC1 (configuration not stated) |  | -3.31%
72 | CN(C)c1cccc(C(=O)N2CCC(c3n[nH]c(=O)n3-c3ccccc3)CC2)c1 |  | -10.6%
73 | COCCN1C(=O)CC[C@]2(C(=O)NCc3ccccc3Cl)CCCC[C@@H]12 |  | -5.07%
74 | Cc1noc(-c2ccn3c(CNC(=O)c4ccncc4)nnc3c2)n1 |  | -2.17%
75 | CCc1cc(C(=O)OC)c(NC(=O)CN2CCN(C(=O)c3ccco3)CC2)s1 | 5.96 µM (active) | 
76 | COc1ccc(CN2CCCC3(CNc4ccccc4[S+](=O)([O-])N3)C2)cc1 (configuration not stated) |  | -16.7%
77 | COc1ccc(N=C2NC(=O)/C(=C\c3ccco3)S2)cc1 |  | 18.9%
78 | Cc1ccc(-n2ncc3c(NCc4ccco4)ncnc32)cc1C | 15 µM (active) | 
79 | Cn1cc(C(NS(=O)(=O)c2cccc3c2OCCO3)C2CC(O)C2)cn1 (configuration not stated) |  | 14.4%
80 | CCN(CC)CCN1C(=O)c2ccccc2NC1c1ccc(Br)cc1 (configuration not stated) | 1.5 µM (active) | 
81 | COc1ccc(Nc2cc(O)c3ncccc3c2)cc1 | 0.75 µM (active) | 
82 | COC(=O)c1c(-c2c(Cl)cccc2Cl)noc1NC(=O)NN1CCCCC1 | 2.37 µM (active) | 
83 | COc1ccc(S(=O)(=O)N(C)C)cc1NC(C)C(=O)Nc1cccc(C#N)c1 (configuration not stated) | 6.68 µM (active) | 
84 | Cc1cc(C(=O)Nc2cc(C)n(Cc3ccc(Cl)cc3)n2)no1 |  | -24.4%
85 | O=C(CSc1ncn[nH]1)Nc1ccnc2ccccc12 |  | 7.19%
86 | O=C(CSc1nnc(Cc2cccs2)n1-c1ccc(Cl)cc1)NCc1ccc2c(c1)OCO2 |  | 12.4%
87 | Cc1ccc(-c2cc3c(=O)n(CCNC(=O)c4cccnc4)ccn3n2)c(C)c1 |  | -19.2%
88 | COc1ncccc1-c1nc(-c2c(C)noc2C)cc2c1cc(-c1ccccc1)n2C | 13.7 µM (active) | 
89 | Cc1cnc(C(=O)Nc2cccc3cccnc23)cn1 | 2.66 µM (active) | 
90 | CCc1noc(-c2nc(-c3ccc(OC)c(OC)c3)no2)n1 |  | 28.2%
91 | CN(Cc1ccc(-c2ccccc2)cc1)C(=O)C1CC1 |  | 11.1% [at 43.1 µM]
92 | CN(C)CC(O)COc1ccc(C(C)(C)c2ccc(OCC(O)CN(C)C)cc2)cc1 (configuration not stated) | 8.41 µM (active) | 
